# Results as given in PMC7862700, “An all-to-all approach to the identification of sequence-specific readers for epigenetic DNA modifications on cytosine”.
# Key:
# Assay in all cases: DAPPL (digital affinity profiling via proximity ligation, sequencing); 10 mM Tris-HCl pH 7.5, 50 mM NaCl, 1 mM DTT, 4% glycerol, room temperature, 30 min; GST-TFs on glutathione beads, 16-mer random dsDNA library, 0.1% formaldehyde crosslink after washing; high values mean tight binding
# [1] = target: T1, FLI1 (Homo sapiens, UniProt Q01543 1-452); details: protein: recombinant; tags: N-terminal GST; dsDNA, one strand shown
# T1 sequence: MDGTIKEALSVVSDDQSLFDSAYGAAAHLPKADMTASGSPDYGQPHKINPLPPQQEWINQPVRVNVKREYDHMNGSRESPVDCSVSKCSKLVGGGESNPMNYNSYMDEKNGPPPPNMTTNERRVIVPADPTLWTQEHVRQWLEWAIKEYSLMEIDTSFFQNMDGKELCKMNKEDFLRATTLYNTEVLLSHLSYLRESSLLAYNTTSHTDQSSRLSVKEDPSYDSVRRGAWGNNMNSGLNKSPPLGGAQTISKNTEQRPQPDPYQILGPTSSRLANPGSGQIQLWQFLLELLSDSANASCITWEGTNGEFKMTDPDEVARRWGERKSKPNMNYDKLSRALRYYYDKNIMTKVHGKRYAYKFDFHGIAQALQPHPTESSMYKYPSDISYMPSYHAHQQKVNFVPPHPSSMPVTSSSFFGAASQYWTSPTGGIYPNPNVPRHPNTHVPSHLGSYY
# Procedure, shortened: (§1)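 Binding signal is defined as a hexamer's read frequency for one factor over its frequency for the tag-only sample. To obtain reads, GST-fused human transcription factors were expressed in yeast, captured on glutathione beads, barcoded with DNA and pooled with that sample. Pools met 200 nmole of a 16-mer random double-stranded DNA library in Tris/NaCl/DTT/glycerol buffer for 30 min at room temperature before washing, 0.1% formaldehyde crosslinking, proximity ligation (BsaI/T4 ligase, 1 h, 37 °C), PCR and Illumina NextSeq500 sequencing.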
# [2] = target: T2, ELK1 (Homo sapiens, UniProt P19419 1-428); details: protein: recombinant; tags: N-terminal GST; dsDNA, one strand shown
# T2 sequence: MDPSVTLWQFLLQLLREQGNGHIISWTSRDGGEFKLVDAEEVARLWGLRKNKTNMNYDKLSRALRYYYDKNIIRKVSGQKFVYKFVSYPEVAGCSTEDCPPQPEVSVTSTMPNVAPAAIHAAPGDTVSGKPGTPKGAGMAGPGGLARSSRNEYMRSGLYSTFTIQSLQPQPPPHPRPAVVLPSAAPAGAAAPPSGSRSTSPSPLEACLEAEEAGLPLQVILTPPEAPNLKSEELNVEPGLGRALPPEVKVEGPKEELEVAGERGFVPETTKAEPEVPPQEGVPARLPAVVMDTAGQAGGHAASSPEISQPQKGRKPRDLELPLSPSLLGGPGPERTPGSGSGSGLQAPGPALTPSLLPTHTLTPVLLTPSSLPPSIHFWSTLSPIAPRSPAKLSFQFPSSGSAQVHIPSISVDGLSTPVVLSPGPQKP
# Procedure, shortened: as §1
# [3] = target: T3, GABPA (Homo sapiens, UniProt Q06546 1-454); details: protein: recombinant; tags: N-terminal GST; dsDNA, one strand shown
# T3 sequence: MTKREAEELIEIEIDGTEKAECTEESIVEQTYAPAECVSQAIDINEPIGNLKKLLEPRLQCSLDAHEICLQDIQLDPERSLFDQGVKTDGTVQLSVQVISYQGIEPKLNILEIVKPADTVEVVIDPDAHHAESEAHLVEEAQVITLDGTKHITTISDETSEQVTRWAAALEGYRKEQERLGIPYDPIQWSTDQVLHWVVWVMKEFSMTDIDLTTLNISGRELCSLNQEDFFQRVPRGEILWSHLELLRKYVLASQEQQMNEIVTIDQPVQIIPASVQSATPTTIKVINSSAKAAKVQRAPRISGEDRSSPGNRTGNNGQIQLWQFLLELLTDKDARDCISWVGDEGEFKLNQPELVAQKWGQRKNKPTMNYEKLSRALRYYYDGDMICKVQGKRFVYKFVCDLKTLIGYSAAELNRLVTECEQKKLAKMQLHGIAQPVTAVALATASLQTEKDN
# Procedure, shortened: as §1
# [4] = target: T4, ERG (Homo sapiens, UniProt P11308 1-479); details: protein: recombinant; tags: N-terminal GST; dsDNA, one strand shown
# T4 sequence: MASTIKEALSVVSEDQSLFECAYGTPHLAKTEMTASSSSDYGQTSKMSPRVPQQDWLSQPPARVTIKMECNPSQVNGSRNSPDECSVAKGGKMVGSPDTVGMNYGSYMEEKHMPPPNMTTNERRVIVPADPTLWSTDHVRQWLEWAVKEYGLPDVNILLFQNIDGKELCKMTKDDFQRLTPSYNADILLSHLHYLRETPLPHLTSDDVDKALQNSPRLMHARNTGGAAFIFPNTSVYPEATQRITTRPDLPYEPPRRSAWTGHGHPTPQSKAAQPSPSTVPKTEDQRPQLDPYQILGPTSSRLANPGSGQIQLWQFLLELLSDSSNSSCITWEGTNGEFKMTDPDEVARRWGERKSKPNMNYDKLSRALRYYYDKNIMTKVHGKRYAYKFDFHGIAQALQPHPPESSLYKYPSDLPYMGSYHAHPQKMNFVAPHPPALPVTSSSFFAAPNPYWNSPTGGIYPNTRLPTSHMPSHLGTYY
# Procedure, shortened: as §1
# [5] = target: ELF1 (Homo sapiens, UniProt P32519 1-619); details: protein: recombinant; tags: N-terminal GST; dsDNA, one strand shown
# Procedure, shortened: as §1
# [6] = target: T5, EHF (Homo sapiens, UniProt Q9NZC4 1-300); details: protein: recombinant; tags: N-terminal GST; dsDNA, one strand shown
# T5 sequence: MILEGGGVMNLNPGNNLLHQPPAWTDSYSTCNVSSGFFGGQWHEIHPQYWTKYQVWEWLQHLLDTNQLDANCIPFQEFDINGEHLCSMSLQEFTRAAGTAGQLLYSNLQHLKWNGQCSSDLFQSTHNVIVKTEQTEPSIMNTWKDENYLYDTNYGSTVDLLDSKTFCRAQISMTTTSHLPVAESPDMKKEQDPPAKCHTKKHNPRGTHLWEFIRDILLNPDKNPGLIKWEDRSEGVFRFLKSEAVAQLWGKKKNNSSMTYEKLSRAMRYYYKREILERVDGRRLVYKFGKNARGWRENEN
# Procedure, shortened: as §1
# [7] = target: SPI1 (Homo sapiens, UniProt P17947 1-270); details: protein: recombinant; tags: N-terminal GST; dsDNA, one strand shown
# Procedure, shortened: as §1
# [8] = target: SPIB (Homo sapiens, UniProt Q01892 1-262); details: protein: recombinant; tags: N-terminal GST; dsDNA, one strand shown
# Procedure, shortened: as §1
# [9] = target: T6, ELK3 (Homo sapiens, UniProt P41970 1-407); details: protein: recombinant; tags: N-terminal GST; dsDNA, one strand shown
# T6 sequence: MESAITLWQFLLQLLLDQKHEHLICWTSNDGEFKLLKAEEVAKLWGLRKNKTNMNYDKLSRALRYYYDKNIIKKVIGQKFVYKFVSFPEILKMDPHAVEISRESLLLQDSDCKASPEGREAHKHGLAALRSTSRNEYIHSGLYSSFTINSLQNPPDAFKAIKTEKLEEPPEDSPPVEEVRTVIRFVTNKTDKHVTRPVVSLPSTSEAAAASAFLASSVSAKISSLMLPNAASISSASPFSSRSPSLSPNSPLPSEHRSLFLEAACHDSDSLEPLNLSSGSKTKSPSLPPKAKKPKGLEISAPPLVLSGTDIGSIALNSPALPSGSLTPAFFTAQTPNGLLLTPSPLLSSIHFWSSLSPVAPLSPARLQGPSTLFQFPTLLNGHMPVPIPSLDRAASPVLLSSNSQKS
# Procedure, shortened: as §1
# [10] = target: T7, FEV (Homo sapiens, UniProt Q99581 1-238); details: protein: recombinant; tags: N-terminal GST; dsDNA, one strand shown
# T7 sequence: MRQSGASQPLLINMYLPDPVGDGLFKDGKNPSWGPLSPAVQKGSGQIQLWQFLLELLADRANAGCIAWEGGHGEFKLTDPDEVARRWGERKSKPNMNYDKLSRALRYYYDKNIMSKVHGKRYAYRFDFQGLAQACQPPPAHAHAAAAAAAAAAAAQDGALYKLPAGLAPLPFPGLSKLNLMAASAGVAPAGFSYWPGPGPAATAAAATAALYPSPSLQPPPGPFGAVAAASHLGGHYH
# Procedure, shortened: as §1
# [11] = target: ETV5 (Homo sapiens, UniProt P41161 1-510); details: protein: recombinant; tags: N-terminal GST; dsDNA, one strand shown
# Procedure, shortened: as §1
# [12] = target: HSF1 (Homo sapiens, UniProt Q00613 1-529); details: protein: recombinant; tags: N-terminal GST; chain copies: 3; dsDNA, one strand shown
# Procedure, shortened: as §1
# [13] = target: T8, SPIC (Homo sapiens, UniProt Q8N5J4 1-248); details: protein: recombinant; tags: N-terminal GST; dsDNA, one strand shown
# T8 sequence: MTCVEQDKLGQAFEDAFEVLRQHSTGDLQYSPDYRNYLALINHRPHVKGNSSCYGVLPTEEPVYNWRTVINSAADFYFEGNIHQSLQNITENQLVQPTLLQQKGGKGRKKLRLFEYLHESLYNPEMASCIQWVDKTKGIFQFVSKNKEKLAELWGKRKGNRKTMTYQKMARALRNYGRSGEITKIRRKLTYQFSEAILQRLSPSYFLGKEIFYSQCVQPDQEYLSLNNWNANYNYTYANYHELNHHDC
# Procedure, shortened: as §1
# [14] = target: ELF4 (Homo sapiens, UniProt Q99607 1-663); details: protein: recombinant; tags: N-terminal GST; dsDNA, one strand shown
# Procedure, shortened: as §1
# [15] = target: T9, ELK4 (Homo sapiens, UniProt P28324-2 1-405); details: protein: recombinant; tags: N-terminal GST; dsDNA, one strand shown
# T9 sequence: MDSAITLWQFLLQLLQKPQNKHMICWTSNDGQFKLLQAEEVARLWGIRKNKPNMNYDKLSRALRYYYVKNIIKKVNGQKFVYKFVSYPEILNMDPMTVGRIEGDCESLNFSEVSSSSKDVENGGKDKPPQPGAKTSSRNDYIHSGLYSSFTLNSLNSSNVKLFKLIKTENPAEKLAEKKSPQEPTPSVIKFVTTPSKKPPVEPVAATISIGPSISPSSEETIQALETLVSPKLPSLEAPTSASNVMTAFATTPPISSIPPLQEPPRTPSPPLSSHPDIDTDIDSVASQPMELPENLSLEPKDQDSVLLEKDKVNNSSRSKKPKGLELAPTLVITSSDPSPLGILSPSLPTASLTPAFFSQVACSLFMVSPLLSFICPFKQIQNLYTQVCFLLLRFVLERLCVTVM
# Procedure, shortened: as §1
# [16] = target: T10, ETV2 (Homo sapiens, UniProt O00321 1-342); details: protein: recombinant; tags: N-terminal GST; dsDNA, one strand shown
# T10 sequence: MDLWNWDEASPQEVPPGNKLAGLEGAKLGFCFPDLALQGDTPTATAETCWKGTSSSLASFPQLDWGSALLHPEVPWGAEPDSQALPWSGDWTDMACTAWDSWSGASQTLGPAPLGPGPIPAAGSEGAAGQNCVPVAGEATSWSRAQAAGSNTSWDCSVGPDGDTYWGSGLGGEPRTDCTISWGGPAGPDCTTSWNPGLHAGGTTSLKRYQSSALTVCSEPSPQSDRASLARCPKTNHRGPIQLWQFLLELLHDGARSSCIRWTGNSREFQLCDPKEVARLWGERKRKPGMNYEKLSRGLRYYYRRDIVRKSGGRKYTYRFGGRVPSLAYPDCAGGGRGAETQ
# Procedure, shortened: as §1
# [17] = target: T11, ELF3 (Homo sapiens, UniProt P78545 1-371); details: protein: recombinant; tags: N-terminal GST; dsDNA, one strand shown
# T11 sequence: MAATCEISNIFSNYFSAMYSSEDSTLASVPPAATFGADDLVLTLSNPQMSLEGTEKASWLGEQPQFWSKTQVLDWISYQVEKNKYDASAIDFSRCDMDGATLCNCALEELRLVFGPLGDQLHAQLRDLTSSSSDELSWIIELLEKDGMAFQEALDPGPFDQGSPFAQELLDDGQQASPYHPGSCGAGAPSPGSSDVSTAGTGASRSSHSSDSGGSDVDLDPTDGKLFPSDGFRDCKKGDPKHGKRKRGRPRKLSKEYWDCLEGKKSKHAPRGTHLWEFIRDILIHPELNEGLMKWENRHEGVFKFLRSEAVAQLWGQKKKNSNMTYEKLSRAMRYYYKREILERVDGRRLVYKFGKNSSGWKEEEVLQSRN
# Procedure, shortened: as §1
# [18] = target: CRX (Homo sapiens, UniProt O43186 1-299); details: protein: recombinant; tags: N-terminal GST; dsDNA, one strand shown
# Procedure, shortened: as §1
# [19] = target: ETV1 (Homo sapiens, UniProt P50549 1-477); details: protein: recombinant; tags: N-terminal GST; dsDNA, one strand shown
# Procedure, shortened: as §1
# ELF4, sequence (Q99607 whole entry): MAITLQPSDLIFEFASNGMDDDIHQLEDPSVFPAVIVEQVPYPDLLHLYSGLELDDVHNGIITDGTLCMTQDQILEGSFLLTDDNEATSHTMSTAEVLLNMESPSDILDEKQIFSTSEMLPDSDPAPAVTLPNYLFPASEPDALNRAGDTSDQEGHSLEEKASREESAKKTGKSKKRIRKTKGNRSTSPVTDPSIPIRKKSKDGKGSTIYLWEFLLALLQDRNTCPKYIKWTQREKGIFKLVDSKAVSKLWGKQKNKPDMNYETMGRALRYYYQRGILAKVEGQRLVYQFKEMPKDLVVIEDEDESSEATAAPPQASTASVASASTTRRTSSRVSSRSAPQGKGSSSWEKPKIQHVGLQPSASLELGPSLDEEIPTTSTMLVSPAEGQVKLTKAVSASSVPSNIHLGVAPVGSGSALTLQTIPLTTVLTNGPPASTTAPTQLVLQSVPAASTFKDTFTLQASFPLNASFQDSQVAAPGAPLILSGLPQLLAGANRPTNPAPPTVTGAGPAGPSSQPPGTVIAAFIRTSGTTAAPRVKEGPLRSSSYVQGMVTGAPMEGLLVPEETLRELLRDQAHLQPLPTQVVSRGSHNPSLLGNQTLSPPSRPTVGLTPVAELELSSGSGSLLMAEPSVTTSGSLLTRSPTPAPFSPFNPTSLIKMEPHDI
# ELF1, sequence (P32519 whole entry): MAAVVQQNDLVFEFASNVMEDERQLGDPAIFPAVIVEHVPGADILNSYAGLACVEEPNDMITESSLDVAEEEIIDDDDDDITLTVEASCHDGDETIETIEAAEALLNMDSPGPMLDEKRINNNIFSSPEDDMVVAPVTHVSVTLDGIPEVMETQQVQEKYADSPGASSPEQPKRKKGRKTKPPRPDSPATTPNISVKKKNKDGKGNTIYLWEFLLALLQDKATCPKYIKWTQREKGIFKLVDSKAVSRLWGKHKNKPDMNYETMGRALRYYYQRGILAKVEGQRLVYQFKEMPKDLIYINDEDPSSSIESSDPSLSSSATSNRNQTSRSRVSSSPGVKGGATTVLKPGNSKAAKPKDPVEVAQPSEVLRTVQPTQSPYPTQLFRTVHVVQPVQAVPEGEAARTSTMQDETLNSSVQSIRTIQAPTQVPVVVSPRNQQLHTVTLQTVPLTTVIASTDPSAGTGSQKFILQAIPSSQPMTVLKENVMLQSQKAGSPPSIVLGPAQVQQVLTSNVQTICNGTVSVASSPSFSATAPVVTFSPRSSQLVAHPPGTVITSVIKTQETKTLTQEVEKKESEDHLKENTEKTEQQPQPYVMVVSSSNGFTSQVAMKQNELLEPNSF
# SPIB, sequence (Q01892 whole entry): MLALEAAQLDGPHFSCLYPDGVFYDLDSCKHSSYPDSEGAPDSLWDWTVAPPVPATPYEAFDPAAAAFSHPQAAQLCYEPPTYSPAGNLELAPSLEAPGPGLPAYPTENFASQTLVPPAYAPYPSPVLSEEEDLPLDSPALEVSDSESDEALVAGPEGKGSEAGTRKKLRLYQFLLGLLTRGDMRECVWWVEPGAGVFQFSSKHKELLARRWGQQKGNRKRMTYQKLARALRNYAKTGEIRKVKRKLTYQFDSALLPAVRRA
# HSF1, sequence (Q00613 whole entry): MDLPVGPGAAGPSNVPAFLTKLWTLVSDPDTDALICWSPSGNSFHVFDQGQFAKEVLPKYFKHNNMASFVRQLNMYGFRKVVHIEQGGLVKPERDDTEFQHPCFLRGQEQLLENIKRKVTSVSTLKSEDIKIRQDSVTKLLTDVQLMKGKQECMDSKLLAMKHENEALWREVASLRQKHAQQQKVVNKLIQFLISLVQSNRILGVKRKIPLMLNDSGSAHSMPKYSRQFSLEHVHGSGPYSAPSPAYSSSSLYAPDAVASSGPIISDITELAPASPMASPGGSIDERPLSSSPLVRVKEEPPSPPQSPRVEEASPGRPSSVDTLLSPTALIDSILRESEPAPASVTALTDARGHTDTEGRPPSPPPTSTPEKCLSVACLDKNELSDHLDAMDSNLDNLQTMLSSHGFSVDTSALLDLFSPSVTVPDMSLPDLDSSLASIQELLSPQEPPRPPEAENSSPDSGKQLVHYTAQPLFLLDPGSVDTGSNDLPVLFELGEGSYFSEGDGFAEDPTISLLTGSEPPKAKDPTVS
# ETV1, sequence (P50549 whole entry): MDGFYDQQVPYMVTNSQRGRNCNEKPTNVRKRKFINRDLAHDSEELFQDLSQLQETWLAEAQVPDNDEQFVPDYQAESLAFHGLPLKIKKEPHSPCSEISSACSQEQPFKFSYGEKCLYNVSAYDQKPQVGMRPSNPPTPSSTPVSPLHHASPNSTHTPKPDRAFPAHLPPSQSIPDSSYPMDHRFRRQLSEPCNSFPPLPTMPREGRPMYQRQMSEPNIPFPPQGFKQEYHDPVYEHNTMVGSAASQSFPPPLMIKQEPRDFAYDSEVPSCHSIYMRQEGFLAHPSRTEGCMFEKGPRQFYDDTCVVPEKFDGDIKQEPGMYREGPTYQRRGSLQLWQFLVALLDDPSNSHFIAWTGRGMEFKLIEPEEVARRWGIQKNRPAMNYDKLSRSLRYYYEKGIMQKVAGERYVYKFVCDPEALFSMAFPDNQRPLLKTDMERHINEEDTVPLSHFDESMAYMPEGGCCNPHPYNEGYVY
# ETV5, sequence (P41161 whole entry): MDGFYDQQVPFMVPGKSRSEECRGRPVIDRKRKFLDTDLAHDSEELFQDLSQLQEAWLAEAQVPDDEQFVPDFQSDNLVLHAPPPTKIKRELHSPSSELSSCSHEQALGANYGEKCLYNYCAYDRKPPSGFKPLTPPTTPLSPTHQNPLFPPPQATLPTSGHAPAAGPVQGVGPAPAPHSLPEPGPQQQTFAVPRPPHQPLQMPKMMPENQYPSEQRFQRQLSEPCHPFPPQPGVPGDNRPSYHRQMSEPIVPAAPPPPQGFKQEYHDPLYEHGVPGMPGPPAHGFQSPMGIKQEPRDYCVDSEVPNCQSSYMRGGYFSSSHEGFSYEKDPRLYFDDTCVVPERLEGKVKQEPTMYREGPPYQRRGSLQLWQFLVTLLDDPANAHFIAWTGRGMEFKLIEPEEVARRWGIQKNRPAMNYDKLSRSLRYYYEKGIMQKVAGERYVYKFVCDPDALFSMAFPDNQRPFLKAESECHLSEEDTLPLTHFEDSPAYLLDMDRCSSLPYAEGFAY
# CRX, sequence (O43186 whole entry): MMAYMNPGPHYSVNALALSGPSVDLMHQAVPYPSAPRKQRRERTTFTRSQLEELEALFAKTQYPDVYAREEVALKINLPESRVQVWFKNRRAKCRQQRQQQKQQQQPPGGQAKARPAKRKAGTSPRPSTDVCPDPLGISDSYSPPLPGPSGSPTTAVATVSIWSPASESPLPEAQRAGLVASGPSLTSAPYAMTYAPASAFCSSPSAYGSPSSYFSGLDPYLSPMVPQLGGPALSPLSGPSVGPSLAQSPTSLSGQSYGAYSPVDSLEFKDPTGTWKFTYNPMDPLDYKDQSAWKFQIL
sequence,measurement,setting,value
TACTAT,binding signal,[1],"1.5 fold enrichment (6-mer frequency, TF over GST control)"
same,binding signal,[2],"1.24 fold enrichment (6-mer frequency, TF over GST control)"
same,binding signal,[3],"1.44 fold enrichment (6-mer frequency, TF over GST control)"
same,binding signal,[4],"1.33 fold enrichment (6-mer frequency, TF over GST control)"
same,binding signal,[5],"1.31 fold enrichment (6-mer frequency, TF over GST control)"
same,binding signal,[6],"1.39 fold enrichment (6-mer frequency, TF over GST control)"
same,binding signal,[7],"1.3 fold enrichment (6-mer frequency, TF over GST control)"
same,binding signal,[8],"1.42 fold enrichment (6-mer frequency, TF over GST control)"
same,binding signal,[9],"1.24 fold enrichment (6-mer frequency, TF over GST control)"
same,binding signal,[10],"1.31 fold enrichment (6-mer frequency, TF over GST control)"
same,binding signal,[11],"1.31 fold enrichment (6-mer frequency, TF over GST control)"
same,binding signal,[12],"1.37 fold enrichment (6-mer frequency, TF over GST control)"
same,binding signal,[13],"1.45 fold enrichment (6-mer frequency, TF over GST control)"
same,binding signal,[14],"1.35 fold enrichment (6-mer frequency, TF over GST control)"
same,binding signal,[15],"1.33 fold enrichment (6-mer frequency, TF over GST control)"
same,binding signal,[16],"1.4 fold enrichment (6-mer frequency, TF over GST control)"
same,binding signal,[17],"1.2 fold enrichment (6-mer frequency, TF over GST control)"
same,binding signal,[18],"1.48 fold enrichment (6-mer frequency, TF over GST control)"
same,binding signal,[19],"1.28 fold enrichment (6-mer frequency, TF over GST control)"
